# Laboratory results taken from PubChem BioAssay AID1347076 (National Center for Advancing Translational Sciences (NCATS), 2019).
# Among all 400,000 compounds or so, about 13,000 (3.2%) were called active. Roughly 18% stayed inconclusive and do not appear here. Calls follow the shape of the dose curve; as a rule, active = well fitted cell-killing curve with a large enough effect; inconclusive = small, poorly fitted or top-dose-only effect, or effect the other way; inactive = flat fitted curve, though single readings scatter. Many of the other results were omitted from the sample, so actives are more common in it than they were.
# Test: qHTS assay for MDR1-selective chemotherapeutics: Primary screen using the drug-selected MDR subline cells KB-V1; also: nearly all actives have a fitted effect of over 60% in size
# Conditions: KB-V1 MDR cells viability, CellTiter-Glo, 72 h; series mostly up to 46.1 µM; activity change, negative = cytotoxicity: at the top concentration
# How it was run: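 KB-V1 MDR subline cells in DMEM (phenol-red free, 10% FBS) exposed to compounds in qHTS concentration series for 72 h at 37 degrees C. Viability read by CellTiter-Glo luminescence; concentration-effect curves fitted after normalization and correction.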
# % is scaled to controls: 0 for no effect and ±100 for the full control effect; potency is read from the fitted curve at half-maximal effect.
SMILES,"activity change, negative = cytotoxicity",Potency
CCCN(CCC)C(=S)Nc1cc(C(=O)OC)ccc1C(=O)OC,–,20.6 µM (active)
COCCn1c(SCC(=O)c2cc(C)ccc2C)nc2cc(C(=O)NC3CCCC3)ccc2c1=O,-7.24% (inactive),–
O=C(NCCS(=O)(=O)N1CCN(c2ccccc2)CC1)c1cc(=O)c2ccccc2o1,-16.5% (inactive),–
O=C(c1ccc2c(c1)OCCO2)C1CCN(S(=O)(=O)c2cccc(F)c2)CC1,–,20.6 µM (active)
Cc1cc(C(=O)N/N=C\C(Br)=C\c2ccccc2)c(C)o1,-3.75% (inactive),–
Cc1cc([N+](=O)[O-])ccc1NC(=O)C1CCCO1 (configuration not stated),-0.842% (inactive),–
Cc1cccc(N2CCN(C(=O)c3cnc(N4CCCC4)nc3C)CC2)c1C,19.2% (inactive),–
CCC(C)N(c1ccc(/C=C/c2ccnc3ccccc23)cc1)C(C)CC (configuration not stated),-1.86% (inactive),–
O=C(Nc1ccc2c(c1)CCC2)c1cccc(S(=O)(=O)N2CCN(c3ccc(F)cc3)CC2)c1,3.08% (inactive),–
Cc1ccccc1NC(=O)Cc1nc(COC(=O)C(C)(C)Oc2ccc(Cl)cc2)cs1,9.47% (inactive),–
COc1ccc(C2NC(=O)c3ccccc3N2)cc1 (configuration not stated),0% (inactive),–
CCOc1ccc2[nH]c(=S)sc2c1,-0.715% (inactive),–
COc1ccc2c(c1)CCc1c(C(=O)N3CCCC3)noc1-2,-12.9% (inactive),–
CCOP(=O)(OCC)C(Nc1cccc(C)c1)c1ccc(F)cc1 (configuration not stated),–,16.4 µM (active)
O=CNc1cc(-c2ccc(C(=O)N3CCOCC3)cc2)cn2c(-c3ccc(F)cc3)cnc12,-18% (inactive),–
C(=C\c1ccccc1)/CSc1nnc(-c2cccnc2)n1Cc1ccco1,0% (inactive),–
O=C(O)C1=C/C(=C/C=[N+]2c3cc(O)c(O[C@H]4OC(CO)[C@@H](O)[C@@H](O)[C@@H]4O)cc3C[C@@H]2C(=O)[O-])C[C@H](C(=O)O)N1 (some centres not stated),17% (inactive),–
CCOc1cc(/C=N/NC(=O)c2ccncc2)cc(Br)c1O,23.2% (inactive),–
CC12CCC(C(=O)N(c3cccc(Cl)c3)C1=O)C2(C)C (configuration not stated),-8.2% (inactive),–
CN1OC[C@@H]2CN(S(=O)(=O)c3cccc(C(F)(F)F)c3)[C@H](c3ccc(-c4cc5ccccc5o4)cc3)C[C@@H]21,-10.5% (inactive),–
COc1ccccc1/C=C/C(=O)NC1CC2CCC1C2 (configuration not stated),-12.1% (inactive),–
O=S1(=O)CC(N2CCN(CCO)CC2)CN1C1CCCC1 (configuration not stated),-0.341% (inactive),–
COc1ccc(NC(=O)C2(C)Cc3c(-c4cccc(NC(C)=O)c4)ccnc3O2)cc1OC (configuration not stated),–,inactive
COCCn1c(C)cc(C(=O)CSc2ncnc3sc4c(c23)CCC4)c1C,-0.688% (inactive),–
Cc1ccc(OCC(=O)NC(C)c2ccccc2)cc1C (configuration not stated),17.2% (inactive),–
O=C(OC/C=C/CSc1nnc(-c2cccc3ccccc23)o1)c1ccc(F)cc1,-4.97% (inactive),–

SMILES,"activity change, negative = cytotoxicity",Potency
CCc1ccc2ncc(C(=O)c3ccccc3)c(N3CCOCC3)c2c1,-2.87% (inactive),–
OCCC#Cc1ccc(N2C(c3ccsc3)=Cc3ccc(F)cc3C2c2c[nH]c3ccccc23)cc1 (configuration not stated),-2.8% (inactive),–
Cc1[nH]c2ccccc2c1C(=O)C(=O)NCc1nnnn1-c1cccc(F)c1,12.9% (inactive),–
Cc1cc(C)cc(NC(=O)CSc2ccccc2)c1,0% (inactive),–
COc1ccc(C(CCNCc2ccccc2F)c2ccc(F)cc2)cc1 (configuration not stated),–,14.6 µM (active)
COc1ccc(-c2noc(CSc3nc4ccc(C)cc4[nH]3)n2)cc1,-28.5% (inactive),–
O=c1cc(N2CCCCC2)c(-c2ccccc2)nn1Cc1cccc(F)c1,-29.3% (inactive),–
CCOC1=C2[C@H]([C@H]3C(=O)N(c4ccccc4)C(=O)[C@H]3C1)[C@@H](c1ccccc1)N(S(=O)(=O)c1ccc(C)cc1)[C@H]2c1ccccc1,9.91% (inactive),–
CCOc1ccc(CN(Cc2ccco2)S(=O)(=O)c2ccc(-n3cnnn3)c(OC)c2)cc1,0% (inactive),–
CCC(Oc1ccccc1)C(=O)OCC(=O)Nc1c(C)nn(-c2ccccc2)c1C (configuration not stated),19.3% (inactive),–
COc1ccc(C(=O)Nc2ccccc2C(=O)N2CCN(c3ccccc3)CC2)cc1,2.33% (inactive),–
CC(C)(O)C#Cc1ccc(CN2CCC(CO)(CCc3ccccc3)CC2)cc1,-12.5% (inactive),–
C(=Nc1ccc(/C=C/c2ccnc3ccccc23)cc1)c1cc2c3c(c1)CCCN3CCC2,-3.26% (inactive),–
O=C1C(Sc2cccc(F)c2)=C[C@@]2(O)CC[C@@H](O)[C@]1(Sc1cccc(F)c1)[C@H]2O,-13.7% (inactive),–
COc1ccc(C(=O)OC(C)C(=O)NC2CCCC2)cc1S(=O)(=O)N1CCOCC1 (configuration not stated),4.6% (inactive),–
O=S(=O)(ON(c1ccccc1)S(=O)(=O)c1ccccc1)c1ccccc1,–,23.1 µM (active)
Cc1cc(C(=O)OCC(=O)N2C(C)CCCC2C)c2ccccc2n1 (configuration not stated),-17.1% (inactive),–
O=C(NCc1ccccc1)C1CCCN(S(=O)(=O)c2cccs2)C1 (configuration not stated),-11.5% (inactive),–
CCCCN1CC(C)(C)[C@H](CC(=O)Nc2ccc(Br)cc2)C1=O,9.65% (inactive),–
CCc1nc2c(OCC(=O)C(C)(C)C)cccn2c1N(C)C(=O)c1ccccc1F,-2.89% (inactive),–
CCCNC(=O)C1(C)CCN(Cc2ccc(Cl)c(Cl)c2)C1 (configuration not stated),0% (inactive),–
COc1ccc(N)cc1NC(=O)CN1CCOCC1,16.4% (inactive),–
COc1ccc(N2c3ccccc3CN(Cc3ccccc3)[C@@H](C)[C@H]2Cc2ccc(-c3ccccc3)cc2)cc1,2.89% (inactive),–
CC1=NN(C(=O)Cc2ccc(C)cc2)C(O)(c2cccnc2)C1 (configuration not stated),0.391% (inactive),–
O=c1c2ccccc2nc(N/N=C/c2ccccc2)n1O,-11.6% (inactive),–
O=S(=O)(NCc1ccco1)c1cnc(Cl)c(Cl)c1,27.2% (inactive),–

SMILES,"activity change, negative = cytotoxicity",Potency
CCOC(=O)C1=CC[C@@H](c2ccccc2)N(S(=O)(=O)c2ccc(C)cc2)[C@H]1c1cccc(OC)c1,-19.1% (inactive),–
NC(=O)CSc1nnc(-c2cccc(S(=O)(=O)N3CCOCC3)c2)o1,-1.06% (inactive),–
O=C(c1ccccc1)N1CCN(c2cc(-c3ccccc3)nc3cc(-c4cccc(Cl)c4)nn23)CC1,-14.3% (inactive),–
Nc1nc2c(Br)ccc(Br)c2cc1C(=O)NCCc1ccccc1,-7.75% (inactive),–
Cc1ccc(Cn2cc(CN3CC(N4CCN(C)CC4)CS3(=O)=O)nn2)cc1 (configuration not stated),-0.565% (inactive),–
Cc1cc(O)ccc1-c1cnc2ccccc2n1,–,14.6 µM (active)
CCOC(=O)C1CCC(CN(Cc2ccc(OC)cc2)S(=O)(=O)c2ccc(F)c(C(=O)Nc3cc(C)ccc3C)c2)CC1 (configuration not stated),22.9% (inactive),–
CNC(=O)c1sc(Nc2ccc(OCc3ccccc3)cc2)nc1C,–,8.2 µM (active)
O=C(Nc1ccc2c(c1)OCCO2)C1c2ccccc2OCC(=O)N1Cc1ccccn1 (configuration not stated),0% (inactive),–
COc1ccc(NS(=O)(=O)c2cc(NC(=O)c3ccc(S(=O)(=O)N(C)C)cc3)ccc2N2CCOCC2)cc1,7.71% (inactive),–
COc1ccc(C(=O)Nc2ncc3c(n2)-c2ccccc2CC3)cc1,–,13 µM (active)
CCOc1ccc(CCN2C(=S)N([C@@H](CC(C)C)CN3CCC[C@@H]3CN3C(=S)NC[C@@H]3Cc3ccc(O)cc3)C[C@@H]2CC(C)C)cc1,-22.3% (inactive),–
Cc1nn(-c2ccccc2)c(C)c1NC(=O)COc1ccc(Cl)cc1Cl,–,2.31 µM (active)
O=C(Nc1nnc(-c2ccc(Cl)cc2)o1)c1ccccc1Br,–,6.51 µM (active)
COC(=O)c1ccc(C(=O)OC)c(NC(=S)N2CCCCC2)c1,-24.1% (inactive),–
CN1CCN(C2Cc3ccc(Cl)cc3Sc3ccc(F)cc32)CC1 (configuration not stated),–,16.4 µM (active)
C=CCNc1ncnc2ccc(Br)cc12,–,20.6 µM (active)
CCN(CCCNC(=O)Cn1ncc2c3ccccc3n(C)c2c1=O)Cc1ccccc1,10.1% (inactive),–
COc1ccccc1NC(=O)CN(c1ccccc1OC)S(=O)(=O)c1ccccc1,0% (inactive),–
CCOc1ccc(S(=O)(=O)c2cn(Cc3ccc(OC)cc3)c3ccc(F)cc3c2=O)cc1,7.8% (inactive),–
OCCNc1nc(Nc2ccc(Cl)c(Cl)c2)nc2ccccc12,–,9.2 µM (active)
COc1ccc(S(=O)(=O)N2CCC(C(=O)NCCC(=O)Nc3ccccc3OC)CC2)cc1,6.15% (inactive),–
O=C(NNC(=O)c1ccccc1O)c1ccccc1O,–,0.517 µM (active)
Cc1cc2cc(CN(Cc3cccs3)Cc3nnnn3CC3CCCO3)c(=O)[nH]c2cc1C (configuration not stated),-10.7% (inactive),–
C=CCOC(=O)c1ccccc1C(=O)OCC=C,28.4% (inactive),–
CC[C@]1(O)C[C@@H]2CN(CCc3c([nH]c4ccccc34)[C@@](C(=O)OC)(c3cc4c(cc3OC)N(C)[C@H]3[C@@](O)(C(=O)OC)[C@H](OC(C)=O)[C@]5(CC)C=CCN6CC[C@]43[C@@H]65)C2)C1,–,5.17 µM (active)

SMILES,"activity change, negative = cytotoxicity",Potency
COc1ccc(CNC(=O)c2ccc(Br)s2)cc1OC,-18.8% (inactive),–
Cc1cccc(C(=O)Nc2ccc(-c3nc4ccccc4s3)c(C)c2)c1,17.3% (inactive),–
CCc1nc2cccnc2n1-c1ccc(CC(=O)Nc2c(C)cccc2C)cc1,7.03% (inactive),–
CC(C)CCn1c(CN(C)Cc2ccccc2)nc2c1c(=O)n(C)c(=O)n2C,–,9.2 µM (active)
CCNC(=O)C1CCCN(C(=O)c2ccc(OC)cc2OC)CC1 (configuration not stated),2.93% (inactive),–
Cc1ccccc1CSCCNC(=O)c1ccc(N(C)S(=O)(=O)c2ccccc2)cc1,–,13 µM (active)
CCCCC(O)C1=C[N+](=O)CC=C1 (configuration not stated),-8.56% (inactive),–
CC(=O)c1cccc(-c2cnc3c(NC=O)cc(-c4ccccc4Oc4ccccc4)cn23)c1,-17.7% (inactive),–
CC(Sc1oc(-c2ccco2)nc1S(=O)(=O)c1ccc(Br)cc1)c1ccccc1 (configuration not stated),-2.48% (inactive),–
Cc1ccc(-c2nc(COC(=O)c3c(C)noc3C)cs2)cc1,–,23.1 µM (active)
COCCCNC(NC(=O)c1ccc(C)cc1)C(Cl)(Cl)Cl (configuration not stated),–,20.6 µM (active)
COc1ccc(S(=O)(=O)Nc2cc3c(C(=O)OC(C)C)c(C)oc3c3ccccc23)cc1,–,5.17 µM (active)
CSc1cccc(NC(=O)CSc2ccccc2)c1,-4.26% (inactive),–
COc1ccc(C(O)c2nc(-c3ccc(OC)nc3)cs2)cc1 (configuration not stated),-18.5% (inactive),–
C=CCOc1cccc(C2C(C(=O)c3ccc(C)o3)=C(O)C(=O)N2CCN2CCOCC2)c1 (configuration not stated),-32.9% (inactive),–
COc1ccc(S(=O)(=O)N2CCCCC2c2cc(C(=O)NCc3ccc(F)cc3)no2)cc1 (configuration not stated),-24.5% (inactive),–
Cc1ccc(C(=O)OCC(=O)NC2CCCCCCC2)cc1C,17.9% (inactive),–
COc1ccc(C2=NN(C(C)=O)C(c3ccccc3)C2)cc1 (configuration not stated),-2.5% (inactive),–
CCN(c1ncnc2c1cnn2-c1ccc(C)cc1)C1CCCCC1,1.03% (inactive),–
O=C(/C=C/[C@H]1O[C@@H](n2cnc3c(NC(=O)c4ccccc4)ncnc32)[C@H](O)[C@@H]1O)NCc1ccccc1,-15.7% (inactive),–
NC(CSC(c1ccccc1)(c1ccccc1)c1ccc(-c2ccccc2)cc1)C(=O)O (configuration not stated),-3.77% (inactive),–
Cc1cccc(C(=O)OCC(=O)Nc2sccc2C(N)=O)c1C,1.57% (inactive),–
CCOC(=O)c1ccc(-c2ccc(C(=O)Nc3cccnc3)o2)cc1,-20.6% (inactive),–
Cc1nccn1-c1ccc(NC(=O)[C@H]2O[C@@H](n3ccc(=O)[nH]c3=O)[C@H](O)[C@@H]2O)cc1,24.1% (inactive),–
